Our source for the Potency and outcome values is PubChem BioAssay (NCATS).

Inconclusive results are not listed. The source made the active and inactive calls. The call rests on the fitted dose curve; in most records, active means well fitted cell-killing curve with a large enough effect; inconclusive means small, poorly fitted or top-dose-only effect; inactive means flat fitted curve, though single readings scatter.

Test [1] can be described thus: Cell Viability - LYMP2-015 (AID 971). Further: nearly all actives have a fitted effect of over 55% in size. Further: potency means the concentration at half of the fitted maximal effect. An outline of the steps:
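qHTS cytotoxicity: 2500 cells/well, 5 hr 37 C, compound 24 hr 37 C, CellTiter-Glo 30 min RT, luminescence. Loss of ATP = toxicity; AC50 via standard Hill fit.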

Test [2] in a line: Cell Viability - LYMP2-017 (AID 972).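 Further: cells exposed to compound for 24 hours at 37 °C; nearly all actives have a fitted effect of over 55% in size.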 Further: potency means the concentration at half of the fitted maximal effect. Put shortly:
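Luminescent ATP read-out (CellTiter-Glo, 30 min RT) reports viable cell number. Cells: human lymphoblastoid line, 2500 per well, 5 hr preincubation, 24 hr compound exposure at 37 C. AC50 is derived from qHTS concentration-response data using the standard Hill model.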

Test [3] is described as follows: Cell Viability - LYMP2-019 (AID 973). Further: nearly all actives have a fitted effect of over 55% in size. Further: potency means the concentration at half of the fitted maximal effect. An outline of the steps:
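qHTS, 1536-well; 2500 cells/well; 5 hr pre-incubation, 24 hr compound exposure, 37 C; CellTiter-Glo added, 30 min RT; luminescence read; AC50 via standard Hill equation.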

Test [4] can be described thus: Cell Viability - LYMP2-021 (AID 974).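 Further: compound exposure lasts 24 hours at 37 °C; nearly all actives have a fitted effect of over 55% in size.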 Further: potency means the concentration at half of the fitted maximal effect. An outline of the steps:
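ATP luminescence (CellTiter-Glo, 30 min RT) after 24 h compound exposure at 37 C; 2500 human lymphoblastoid cells/well, 5 h settle beforehand. Cytotoxicity = concentration-dependent ATP drop, AC50 by Hill fit.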

Test [5] in a line: Cell Viability - LYMP2-023 (AID 975). Further: potency means the concentration at half of the fitted maximal effect. Put shortly: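 CellTiter-Glo luminescence after 30 min at room temperature; decrease in intracellular ATP reflects toxicity. Cells: human lymphoblastoid line, 2500/well, 24 hr compound exposure at 37 C. AC50 fitted to standard Hill equation from concentration-response.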
Test [6] in a line: Cell Viability - LYMP2-025 (AID 976). Further: series mostly up to about 92 µM. Put shortly:
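CellTiter-Glo luminescence (cellular ATP) after 24 h compound exposure at 37 C; LYMP2-025 human lymphoblastoid cells, 2500/well, complete medium. Tetraoctylammonium bromide positive control. AC50 by Hill equation fit of qHTS concentration-response.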

The nature of test [7]: Cell Viability - LYMP2-002 (AID 977). Further: series mostly up to about 92 µM. An outline of the steps:
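Human lymphoblastoid cells, 2500/well, complete medium; 5 h 37 C settle; compound 24 h 37 C; CellTiter-Glo, 30 min RT; luminescence. Decrease in ATP = cytotoxicity; AC50 via Hill equation.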

Test [8] is described as follows: Cell Viability - LYMP2-006 (AID 978).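 Further: cells exposed to compound for 24 hours; nearly all actives have a fitted effect of over 60% in size.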 Further: potency means the concentration at half of the fitted maximal effect. Put shortly: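 Human lymphoblastoid cells (LYMP2-006), 2500/well in complete medium, were treated with compound for 24 hr at 37 C. Cellular ATP was read by CellTiter-Glo luminescence after 30 min, and AC50 values came from Hill-equation fits of concentration-response data.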
The nature of test [9]: Cell Viability - LYMP2-008 (AID 980). Further: nearly all actives have a fitted effect of over 60% in size. Further: potency means the concentration at half of the fitted maximal effect. An outline of the steps:
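Luminescent ATP read-out (CellTiter-Glo, 30 min RT) after 24 hr compound exposure at 37 C of human lymphoblastoid cells in complete medium. Decrease in ATP taken as cytotoxicity; AC50 derived by standard Hill fit of qHTS concentration-response data.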

The nature of test [10]: Cell Viability - LYMP2-010 (AID 981). Further: potency means the concentration at half of the fitted maximal effect. Put shortly: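 qHTS cytotoxicity, 1536-well: 2500 cells/well, 5 hr settle, 24 hr compound at 37 C, CellTiter-Glo 30 min RT, luminescence read. Decrease in ATP = toxicity; AC50 via standard Hill equation. Positive control tetraoctylammonium bromide.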

As to `OC[C@H]1O[C@@H]2O[C@H]3[C@H](O)[C@@H](O)[C@@H](O[C@H]4[C@H](O)[C@@H](O)[C@@H](O[C@H]5[C@H](O)[C@@H](O)[C@@H](O[C@H]6[C@H](O)[C@@H](O)[C@@H](O[C@H]7[C@H](O)[C@@H](O)[C@@H](O[C@H]1[C@H](O)[C@H]2O)O[C@@H]7CO)O[C@@H]6CO)O[C@@H]5CO)O[C@@H]4CO)O[C@@H]3CO`, the Potency entry in [1], in test [2], in test [3], in test [4], in [5] and in [8] was “inactive” each time. Further, the Potency result in test [9] and in test [10] was “inactive” throughout. For the same compound, the compound was called inactive in [6] and in test [7].
On to `CCCCC`, for which the Potency entry in [1], in test [2], in test [3], in test [4], in test [5] and in test [8] was “inactive” each time. For the same compound, the Potency entry in test [9] and in test [10] was “inactive” throughout. Further, the compound was classed as inactive in test [6] and in [7].
In the case of `O=P(O)(O)O`, the Potency entry in test [1], in test [2], in test [3], in test [4], in test [5] and in test [8] was “inactive” in each case. Moreover, the Potency result in test [9] and in [10] was “inactive” throughout. The result in test [6] and in test [7] was inactive.
In the case of `O=c1n(CC2CO2)c(=O)n(CC2CO2)c(=O)n1CC1CO1` (stereo not given), the Potency in test [1] is 39.8 µM (active); in test [2], 39.8 µM (active); in test [3], 39.8 µM (active); in [4], 31.6 µM (active); in test [5] it was 39.8 µM (active); in test [8], 39.8 µM (active). Moreover, the Potency in [10] is 25.1 µM (active).
In the case of `Cc1ncc[nH]1`, the Potency result in test [1], in [2], in test [3], in test [4], in test [5] and in test [8] was “inactive” in each case. Moreover, the Potency entry in test [9] and in test [10] was “inactive” in each case. For the same compound, the compound was called inactive in test [6] and in test [7].
Turning to `ClC(Cl)Cl`, the Potency entry in test [1], in [2], in [3], in test [4], in test [5] and in [8] was “inactive” in each case. In addition, the Potency result in test [9] and in test [10] was “inactive” each time. Also, the outcome in [6] and in [7] was inactive.
Consider `CC1=CC(=O)NS(=O)(=O)O1`, for which the Potency entry in test [1], in test [2], in test [3], in test [4], in test [5] and in test [8] was “inactive” each time. Besides, the Potency entry in test [9] and in test [10] was “inactive” throughout. Further, the call in [6] and in test [7] was inactive.
Consider `CCOC(C)OCC`, for which the Potency entry in test [1], in test [2], in test [3], in test [4], in test [5] and in [8] was “inactive” throughout. For the same compound, the Potency result in [9] and in test [10] was “inactive” each time. The compound was classed as inactive in test [6] and in test [7].
As for `CO/N=C(/C(=O)N[C@@H]1C(=O)N2C(C(=O)O)=C(COC(N)=O)CS[C@H]12)c1ccco1`, the Potency entry in test [1], in [2], in test [3], in test [4], in [5] and in test [8] was “inactive” in each case. Besides, the Potency entry in test [9] and in test [10] was “inactive” in each case. For the same compound, the compound was called inactive in test [6] and in [7].
With `[O-][N+](=Nc1ccccc1)c1ccccc1`, the Potency result in test [1], in test [2], in test [3], in [4], in test [5] and in test [8] was “inactive” in each case. Also, the Potency result in [9] and in test [10] was “inactive” each time. Further, the outcome in test [6] and in test [7] was inactive.
For `OCl`, the Potency entry in test [1], in test [2], in test [3], in [4], in [5] and in test [8] was “inactive” each time. Also, the Potency entry in test [9] and in [10] was “inactive” in each case. Also, the result in test [6] and in [7] was inactive.
On to `NCCN`, for which the Potency entry in test [1], in [2], in [3], in test [4], in test [5] and in test [8] was “inactive” each time. The Potency result in [9] and in test [10] was “inactive” throughout. Further, the compound was classed as inactive in test [6] and in test [7].
For `CO`, the Potency result in [1], in test [2], in test [3], in test [4], in [5] and in test [8] was “inactive” throughout. The Potency entry in test [9] and in test [10] was “inactive” in each case. The outcome in test [6] and in test [7] was inactive.
For the compound `OCC(O)CO`, the Potency entry in test [1], in test [2], in test [3], in [4], in test [5] and in test [8] was “inactive” throughout. In addition, the Potency entry in [9] and in [10] was “inactive” throughout. In addition, the compound was classed as inactive in [6] and in test [7].
With `C=C1C(CCl)(CCl)C2(Cl)C(Cl)C(Cl)C1(Cl)C2(Cl)Cl` (stereo not given), the Potency in test [1] is 39.8 µM (active); in test [2], 50.1 µM (active); in test [3], 39.8 µM (active); in test [4], 50.1 µM (active); in test [5], 50.1 µM (active); in test [8] it was 50.1 µM (active). The Potency in test [9] was 31.6 µM (active); in test [10], 39.8 µM (active).
As for `COC(=O)c1ccccc1O`, the Potency entry in test [1], in [2], in test [3], in test [4], in [5] and in [8] was “inactive” throughout. Also, the Potency result in test [9] and in test [10] was “inactive” each time. Also, the result in test [6] and in [7] was inactive.
With `C[C@H](CCC(=O)O)[C@H]1CC[C@H]2[C@@H]3[C@H](O)C[C@@H]4C[C@H](O)CC[C@]4(C)[C@H]3C[C@H](O)[C@]12C`, the Potency entry in test [1], in [2], in test [3], in [4], in test [5] and in test [8] was “inactive” throughout. For the same compound, the Potency entry in test [9] and in test [10] was “inactive” each time. In addition, the compound was called inactive in test [6] and in test [7].
On to `OB(O)O`, for which the Potency result in test [1], in test [2], in [3], in test [4], in test [5] and in [8] was “inactive” each time. For the same compound, the Potency result in [9] and in test [10] was “inactive” in each case. Besides, the result in test [6] and in test [7] was inactive.
